According to PubChem BioAssay AID1159580 (chemical genetic matrix, 2015):
Several values for one entry are separate records, joined by “and”; a condition that tells them apart may be missing. Equal values may be shown once. Hit rate of the full screen: of about 5,500 compounds, about 2,000 (36%) were called active. Inconclusive results (about 18%) are left out. No stated cut-off is given here; in the data, active means normalized growth mostly below about 0.91 (no sharp cut-off); inconclusive means no clear call, values can overlap the other calls; inactive means mostly above about 0.92. This is one part of the list.

Assay: chemical genetic growth profiling, strain panel (AID 1159580);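 further: tested at 20 µM; growth read once vehicle control cultures reached saturation at 30 °C; 1 = growth at the plate median or of vehicle wells; lower values mean less growth of the strain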
Conditions: S. cerevisiae deletion strains, growth OD

Measured: normalized growth

Cc1ccsc1/C=C/C1=NCCCN1C
inactive: locus YAL013W, strain DEP1, hits give low values 1.01 | locus YAL021C, strain ccr4, hits give low values 1 | locus YAL026C, strain drs2, hits give low values 0.996 | locus YAL030W, strain snc1, hits give low values 0.996 | locus YBL061C, strain skt5, hits give low values 0.984 | locus YBR009C, strain hhf1, hits give low values 1 | locus YBR021W, strain FUR4, hits give low values 1.02 | locus YBR023C, strain chs3, hits give low values 0.984 | locus YBR171W, strain sec66, hits give low values 0.99 | locus YBR229C, strain ROT2, hits give low values 1.01 | locus YBR231C, strain swc5, hits give low values 1.07 | locus YBR279W, strain paf1, hits give low values 0.992 | locus YCL011C, strain gbp2, hits give low values 0.982 | locus YCL016C, strain dcc1, hits give low values 0.996 | locus YCL029C, strain bik1, hits give low values 0.969 | locus YCL061C, strain MRC1, hits give low values 0.992 | locus YCL069W, strain vba3, hits give low values 0.986 | locus YCR088W, strain abp1, hits give low values 0.993 | locus YDL005C, strain med2, hits give low values 0.983 | locus YDL035C, strain GPR1, hits give low values 1.02 | locus YDL040C, strain nat1, hits give low values 0.985 | locus YDL074C, strain BRE1, hits give low values 0.995 | locus YDL101C, strain DUN1, hits give low values 0.991 | locus YDL134C, strain PPH21, hits give low values 1.02 | locus YDL185W, strain tfp1, hits give low values 0.938 | locus YDL192W, strain arf1, hits give low values 0.972 | locus YDR001C, strain nth1, hits give low values 0.996 | locus YDR069C, strain doa4, hits give low values 0.993 | locus YDR101C, strain arx1, hits give low values 0.965 | locus YDR137W, strain rgp1, hits give low values 0.941 | locus YDR150W, strain NUM1, hits give low values 0.998 | locus YDR159W, strain sac3, hits give low values 0.998 | locus YDR162C, strain NBP2, hits give low values 1.01 | locus YDR195W, strain ref2 1.01 | locus YDR297W, strain sur2, hits give low values 1 | locus YDR318W, strain mcm21, hits give low values 0.972 | locus YDR334W, strain swr1, hits give low values 0.986 | locus YDR335W, strain msn5, hits give low values 0.991 | locus YDR388W, hits give low values 0.98 | locus YDR392W, strain spt3, hits give low values 0.992 | locus YDR502C, strain sam2, hits give low values 1 | locus YEL003W, strain gim4, hits give low values 0.996 | locus YEL037C, strain rad23, hits give low values 0.995 | locus YEL061C, strain CIN8 (second series), hits give low values 0.992 | locus YEL061C, strain CIN8, hits give low values 1 | locus YER015W, strain faa2, hits give low values 0.971 | locus YER016W, strain bim1, hits give low values 0.982 | locus YER110C, hits give low values 0.982 | locus YER111C, strain swi4, hits give low values 0.989 | locus YER155C, strain BEM2 (second series), hits give low values 1 | locus YER155C, strain BEM2, hits give low values 0.988 | locus YER167W, strain BCK2, hits give low values 1.01 | locus YFR010W, strain ubp6, hits give low values 0.992 | locus YGL078C, strain dbp3, hits give low values 0.984 | locus YGL086W, strain mad1, hits give low values 1.01 | locus YGL167C, strain pmr1, hits give low values 0.987 | locus YGL173C, strain kem1, hits give low values 0.987 | locus YGL227W, strain vid30, hits give low values 0.991 | locus YGL240W, strain doc1, hits give low values 1 | locus YGL248W, strain PDE1, hits give low values 1.02 | locus YGL253W, strain hxk2, hits give low values 0.995 | locus YGR078C, strain PAC10, hits give low values 1 | locus YGR135W, strain pre9, hits give low values 1.01 | locus YGR229C, strain SMI1, hits give low values 1.03 | locus YGR252W, strain gcn5, hits give low values 1.06 | locus YHR013C, strain ard1, hits give low values 0.978 | locus YHR027C, strain rpn1, hits give low values 0.982 | locus YHR030C, strain SLT2, hits give low values 1 and 0.986 | locus YHR079C, strain IRE1 (second series), hits give low values 0.963 | locus YHR079C, strain IRE1, hits give low values 0.974 | locus YHR094C, strain hxt1, hits give low values 0.956 | locus YHR129C, strain ARP1, hits give low values 1 | locus YHR142W, strain chs7, hits give low values 0.997 | locus YHR200W, strain rpn10, hits give low values 0.984 | locus YIL066C, strain RNR3, hits give low values 0.998 | locus YIL073C, strain SPO22, hits give low values 0.91 | locus YIL125W, strain kgd1, hits give low values 0.984 | locus YIR030C, strain dcg1, hits give low values 0.976 | locus YJL092W, strain hpr5, hits give low values 0.993 | locus YJL095W, strain BCK1 (second series), hits give low values 0.991 | locus YJL095W, strain BCK1, hits give low values 0.988 and 1 | locus YJL115W, strain asf1, hits give low values 0.99 | locus YJL129C, strain trk1, hits give low values 0.985 | locus YJL134W, strain LCB3, hits give low values 1 | locus YJL154C, strain vps35, hits give low values 0.984 | locus YJL164C, strain tpk1, hits give low values 0.99 | locus YJL166W, strain qcr8, hits give low values 0.994 | locus YJL168C, strain set2, hits give low values 0.984 | locus YJL187C, strain SWE1 (second series), hits give low values 0.99 | locus YJL187C, strain SWE1, hits give low values 0.997 | locus YJR043C, strain POL32, hits give low values 1.01 | locus YJR066W, strain TOR1, hits give low values 0.967
